# Assay results: PubChem BioAssay AID1159580 (chemical genetic matrix, 2015)
# Where “and” joins values, the source holds several entries; their conditions need not be identical. Identical values can stand only once. The whole screen tested about 5,500 compounds, of which about 2,000 (36%) were called active. Not shown: some 18% with an inconclusive outcome. Some of the results follow. Unmarked numbers belong to inactive results. No stated cut-off is given here; in the data, active means normalized growth mostly below about 0.91 (no sharp cut-off); inconclusive means no clear call, values can overlap the other calls; inactive means mostly above about 0.92.
# Assay: chemical genetic growth profiling, strain panel (AID 1159580);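 further: tested at 20 µM; growth read once vehicle control cultures reached saturation at 30 °C; 1 = growth at the plate median or of vehicle wells; lower values mean less growth of the strain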
# Details: S. cerevisiae deletion strains, growth OD
smiles,measurement,setting,value
OCCN1CCN(CCCN2c3ccccc3Sc3ccc(C(F)(F)F)cc32)CC1,normalized growth,"locus YAL013W, strain DEP1, active compounds read low",0.947 and 0.96
same,normalized growth,"locus YAL021C, strain ccr4, active compounds read low",0.828 (active)
same,normalized growth,"locus YAL026C, strain drs2, active compounds read low",0.0826 (active)
same,normalized growth,"locus YAL030W, strain snc1, active compounds read low",0.984
same,normalized growth,"locus YAL040C, strain CLN3, active compounds read low",1.01
same,normalized growth,"locus YBL061C, strain skt5, active compounds read low",0.951
same,normalized growth,"locus YBR009C, strain hhf1, active compounds read low",0.935
same,normalized growth,"locus YBR021W, strain FUR4, active compounds read low",0.589 (active)
same,normalized growth,"locus YBR023C, strain chs3, active compounds read low",0.899 (active)
same,normalized growth,"locus YBR171W, strain sec66, active compounds read low",0.992
same,normalized growth,"locus YBR229C, strain ROT2, active compounds read low",0.987
same,normalized growth,"locus YBR231C, strain swc5, active compounds read low",0.964
same,normalized growth,"locus YBR279W, strain paf1, active compounds read low",0.953
same,normalized growth,"locus YCL011C, strain gbp2, active compounds read low",0.919
same,normalized growth,"locus YCL016C, strain dcc1, active compounds read low",0.937
same,normalized growth,"locus YCL029C, strain bik1, active compounds read low",0.978
same,normalized growth,"locus YCL061C, strain MRC1 (second series), active compounds read low",0.957
same,normalized growth,"locus YCL069W, strain vba3, active compounds read low",0.995
same,normalized growth,"locus YCR088W, strain abp1, active compounds read low",0.987
same,normalized growth,"locus YDL005C, strain med2, active compounds read low",1
same,normalized growth,"locus YDL035C, strain GPR1, active compounds read low",0.928
same,normalized growth,"locus YDL040C, strain nat1, active compounds read low",0.98
same,normalized growth,"locus YDL074C, strain BRE1, active compounds read low",0.808
same,normalized growth,"locus YDL101C, strain DUN1, active compounds read low",0.979
same,normalized growth,"locus YDL134C, strain PPH21, active compounds read low",0.977
same,normalized growth,"locus YDL185W, strain tfp1, active compounds read low",0.981
same,normalized growth,"locus YDL192W, strain arf1, active compounds read low",0.963
same,normalized growth,"locus YDR001C, strain nth1, active compounds read low",0.989
same,normalized growth,"locus YDR069C, strain doa4, active compounds read low",0.863 (active)
same,normalized growth,"locus YDR101C, strain arx1, active compounds read low",0.933
same,normalized growth,"locus YDR137W, strain rgp1, active compounds read low",1.27 [resistant] (active)
same,normalized growth,"locus YDR150W, strain NUM1, active compounds read low",0.997
same,normalized growth,"locus YDR159W, strain sac3, active compounds read low",0.992
same,normalized growth,"locus YDR162C, strain NBP2, active compounds read low",0.947
same,normalized growth,"locus YDR195W, strain ref2",1.27 [resistant] (active)
same,normalized growth,"locus YDR297W, strain sur2, active compounds read low",0.981
same,normalized growth,"locus YDR318W, strain mcm21, active compounds read low",0.947
same,normalized growth,"locus YDR334W, strain swr1, active compounds read low",0.987
same,normalized growth,"locus YDR335W, strain msn5, active compounds read low",0.972
same,normalized growth,"locus YDR363W, strain ESC2, active compounds read low",0.978
same,normalized growth,"locus YDR388W, active compounds read low",0.878 (active)
same,normalized growth,"locus YDR392W, strain spt3, active compounds read low",1.06
same,normalized growth,"locus YDR502C, strain sam2, active compounds read low",0.939
same,normalized growth,"locus YEL003W, strain gim4, active compounds read low",0.982
same,normalized growth,"locus YEL037C, strain rad23, active compounds read low",0.994
same,normalized growth,"locus YEL061C, strain CIN8 (second series), active compounds read low",0.973
same,normalized growth,"locus YEL061C, strain CIN8, active compounds read low",0.996
same,normalized growth,"locus YER002W, strain NOP16, active compounds read low",1
same,normalized growth,"locus YER015W, strain faa2, active compounds read low",0.931
same,normalized growth,"locus YER016W, strain bim1, active compounds read low",0.979
same,normalized growth,"locus YER110C, active compounds read low",0.996
same,normalized growth,"locus YER111C, strain swi4, active compounds read low",0.986
same,normalized growth,"locus YER155C, strain BEM2 (second series), active compounds read low",1
same,normalized growth,"locus YER155C, strain BEM2, active compounds read low",0.989
same,normalized growth,"locus YER167W, strain BCK2, active compounds read low",0.974
same,normalized growth,"locus YFR010W, strain ubp6, active compounds read low",0.839 (active)
same,normalized growth,"locus YGL078C, strain dbp3, active compounds read low",0.986
same,normalized growth,"locus YGL086W, strain mad1, active compounds read low",0.964
same,normalized growth,"locus YGL167C, strain pmr1, active compounds read low",0.976
same,normalized growth,"locus YGL173C, strain kem1, active compounds read low",0.964
same,normalized growth,"locus YGL227W, strain vid30, active compounds read low",0.984
same,normalized growth,"locus YGL240W, strain doc1, active compounds read low",0.997
same,normalized growth,"locus YGL248W, strain PDE1, active compounds read low",0.989
same,normalized growth,"locus YGL253W, strain hxk2, active compounds read low",0.917
same,normalized growth,"locus YGR078C, strain PAC10, active compounds read low",0.907 and 0.971
same,normalized growth,"locus YGR135W, strain pre9, active compounds read low",0.896
same,normalized growth,"locus YGR229C, strain SMI1, active compounds read low",0.602 (active) and 0.781 (active)
same,normalized growth,"locus YGR252W, strain gcn5, active compounds read low",0.664 (active)
same,normalized growth,"locus YHR013C, strain ard1, active compounds read low",1
same,normalized growth,"locus YHR027C, strain rpn1, active compounds read low",0.937
same,normalized growth,"locus YHR030C, strain SLT2, active compounds read low",0.933
same,normalized growth,"locus YHR079C, strain IRE1 (second series), active compounds read low",0.973
same,normalized growth,"locus YHR094C, strain hxt1, active compounds read low",0.992
same,normalized growth,"locus YHR129C, strain ARP1, active compounds read low",0.983
same,normalized growth,"locus YHR142W, strain chs7, active compounds read low",0.897
same,normalized growth,"locus YHR200W, strain rpn10, active compounds read low",0.968
same,normalized growth,"locus YIL066C, strain RNR3, active compounds read low",0.915
same,normalized growth,"locus YIL073C, strain SPO22, active compounds read low",1.18
same,normalized growth,"locus YIL125W, strain kgd1, active compounds read low",0.995
same,normalized growth,"locus YIR030C, strain dcg1, active compounds read low",0.985
same,normalized growth,"locus YJL092W, strain hpr5, active compounds read low",0.969
same,normalized growth,"locus YJL095W, strain BCK1 (second series), active compounds read low",0.94
same,normalized growth,"locus YJL095W, strain BCK1, active compounds read low",0.794 (active)
same,normalized growth,"locus YJL115W, strain asf1, active compounds read low",0.95
same,normalized growth,"locus YJL129C, strain trk1, active compounds read low",0.96
same,normalized growth,"locus YJL134W, strain LCB3, active compounds read low",0.997
same,normalized growth,"locus YJL154C, strain vps35, active compounds read low",0.982
same,normalized growth,"locus YJL164C, strain tpk1, active compounds read low",0.917
same,normalized growth,"locus YJL166W, strain qcr8, active compounds read low",0.956
same,normalized growth,"locus YJL168C, strain set2, active compounds read low",0.991
same,normalized growth,"locus YJL187C, strain SWE1 (second series), active compounds read low",0.905
same,normalized growth,"locus YJR043C, strain POL32, active compounds read low",0.971
